# Rows were chosen to be rich in hits. Some 2.8% of all compounds tested hit in one or more screens of this group.
# SENP8 block-1 = blocks the human protease SENP8; 330,000 tested, 1.2% active; Q96LD8; purified SENP8, Z-RLRGG-aminoluciferin cleavage, luminescence; inhibition, % at 10 µM; in the data active = inhibition above about 50%
# Target sequence (Q96LD8 whole entry, looked up): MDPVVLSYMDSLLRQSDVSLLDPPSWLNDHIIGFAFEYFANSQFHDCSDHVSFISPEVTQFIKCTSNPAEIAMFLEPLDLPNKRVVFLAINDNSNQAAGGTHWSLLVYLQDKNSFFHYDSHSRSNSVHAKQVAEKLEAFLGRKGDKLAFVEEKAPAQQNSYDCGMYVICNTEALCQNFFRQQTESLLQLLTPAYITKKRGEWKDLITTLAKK
# SENP8 block-2 = blocks human SENP8 cleavage of Nedd8 substrate; Q96LD8; recombinant SENP8, Nedd8 substrate fluorescence; inhibition, % at 20 µM; 360,000 tested, 0.64% active; AID 602440; in the data active = inhibition mostly above about 40%, no sharp cut-off; inactive = mostly below about 27%
# HSP90 refold inh = HSP90 refolding inhibition in rabbit reticulocyte lysate | 290,000 tested, 0.91% active | inhibition, % at 5.6 µM | luciferase refolding luminescence, 3 h;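 active = inhibition above the screen-wide mean plus 3 SD, computed separately per campaign, cut at about 16% in these data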;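 also: 0% = DMSO wells and 100% = 60 µM geldanamycin wells; inhibitors lower the luminescence because luciferase stays unfolded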
# SENP6 block = SENP6 protease inhibition; Q9GZR1; Recombinant SENP6 catalytic domain, aminoluciferin luminescence; inhibition, % at 10 µM; 330,000 tested, 1.8% active; AID 2599;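 active = inhibition above about 50% at the single tested dose, limit read from the data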;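 also: plate controls were DMSO wells with enzyme for no effect and DMSO wells lacking enzyme for full effect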
# Target sequence (Q9GZR1 628-1112 limits assumed): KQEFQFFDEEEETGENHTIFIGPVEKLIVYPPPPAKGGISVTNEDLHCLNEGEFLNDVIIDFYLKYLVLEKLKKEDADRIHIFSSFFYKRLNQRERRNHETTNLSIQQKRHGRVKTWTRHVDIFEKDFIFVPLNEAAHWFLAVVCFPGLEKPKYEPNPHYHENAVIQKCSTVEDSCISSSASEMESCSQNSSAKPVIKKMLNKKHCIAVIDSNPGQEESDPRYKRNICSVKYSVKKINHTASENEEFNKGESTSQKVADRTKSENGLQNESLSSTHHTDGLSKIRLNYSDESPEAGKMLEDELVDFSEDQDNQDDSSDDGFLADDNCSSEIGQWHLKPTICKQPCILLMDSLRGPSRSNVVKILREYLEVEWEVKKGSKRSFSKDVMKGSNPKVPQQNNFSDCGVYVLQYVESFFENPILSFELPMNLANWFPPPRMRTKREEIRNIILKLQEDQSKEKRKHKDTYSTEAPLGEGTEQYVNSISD
# Platelet DG rel = platelet dense granule release activity. human platelet-rich plasma, SFLLRN dense granule ATP release, luminescence. inhibition, %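 (compounds screened at 7.5 µM in platelet-rich plasma)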. 300,000 tested, 0.22% active. AID 1663;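 active = mean replicate score, as percent of positive control, at or above 50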
# SENP7 block = inhibitors of human SENP7 protease | Q9BQF6 | recombinant SENP7, Z-RLRGG-aminoluciferin luminescence, 40 min | inhibition, % at 5 µM | 330,000 tested, 1.5% active | AID 434973;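 active = inhibition above about 50% at the single test dose, limit read from the data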;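 also: plate controls were DMSO with enzyme for no effect and no enzyme buffer wells for full effect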
# SENP8 conf = confirmation of human SENP8 protease inhibitors; Recombinant SENP8, Z-RLRGG-aminoluciferin luminescence, 60 min; inhibition, % at 12.5 µM; AID 488912; shares compounds with SENP7 block; 6,200 tested, 40% active;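 active = mean inhibition across replicates above about 50%, limit read from the data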
# SENP6 confirm = confirmation of human SENP6 protease inhibitors; shares compounds with SENP7 block; recombinant SENP6, Z-RLRGG-aminoluciferin luminescence; inhibition, % at 12.5 µM; 6,200 tested, 58% active; AID 488915
# SENP7 confirm = confirmation of human SENP7 protease inhibitors; inhibition, % at 12.5 µM; recombinant SENP7, Z-RLRGG-aminoluciferin luminescence, 40 min; 6,200 tested, 69% active; AID 488917; shares compounds with SENP7 block
# Casp3 select = inhibits human caspase-3 in SENP selectivity test; 6,200 tested, 60% active; shares compounds with SENP7 block; purified caspase-3, Z-DEVD-aminoluciferin luminescence, 60 min; inhibition, % at 12.5 µM;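 active = mean inhibition above about 50%, limit read from the data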;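 also: plate controls were enzyme with DMSO for no effect and wells without caspase-3 for full effect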
# SENP luc ctr = luminescence interference (SENP counter-screen); shares compounds with SENP7 block; Pre-incubated SENP8/Z-RLRGG-aminoluciferin, luciferase luminescence interference; inhibition, % at 12.5 µM; 6,200 tested, 39% active;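 active = mean inhibition above about 50% when retested at one dose, limit read from the data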;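 also: plate controls were DMSO wells with completed reaction for no effect and substrate without enzyme for full effect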
# An asterisk follows results filed as active; i = inactive; . = no result shown.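 The calls were made as follows, unless noted: active = mean inhibition above about 50% in the one-dose retest (limit read from the data); inactive = the rest.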
SMILES,SENP8 block-1,SENP8 block-2,HSP90 refold inh,SENP6 block,Platelet DG rel,SENP7 block,SENP8 conf,SENP6 confirm,SENP7 confirm,Casp3 select,SENP luc ctr
COc1ccc(C(=O)Oc2cc(C)c(CN3CCOCC3)cc2C)cc1OC,6.7,10.3,-1.1,-6.3,-0.5,-0.8,.,.,.,.,.
Cc1cc(C)c(C#N)c(SCc2nnc(-c3ccccc3[N+](=O)[O-])o2)n1,-3.1,8.9,-4.2,-12.3,4.4,-6.1,.,.,.,.,.
CSc1ccccc1NC(=O)Nc1ccc(F)c(Cl)c1,67.8*,13.4,-3.3,76.9*,5.1,86.6*,1.0,75.5*,96.5*,68.4*,71.8*
Cc1ccc(CNC(=O)C2CCCN(S(=O)(=O)c3ccc(F)cc3)C2)cc1 (stereo unspecified),-7.7,11.5,-6.8,-21.9,-1.5,10.1,.,.,.,.,.
CC(C)(C)C(=O)c1cnc(Nc2ccccc2Cl)s1,78.9*,-390.5,3.3,90.4*,-4.9,83.2*,86.4*,89.9*,97.3*,75.1*,82.7*
O=c1nc2c(-c3ccccc3F)n[nH]n2c2ccccc12,90.2*,-271.6,7.6,85.3*,1.8,90.0*,79.4*,92.3*,99.8*,92.8*,53.2*
O=C1c2ccccc2-c2nccnc21,3.9,26.9,0.3,-7.0,-7.0,5.7,.,.,.,.,.
CCOC(=O)C1(C)CCCCCN1C(=O)c1ccc(OC)cc1 (stereo unspecified),.,11.7,.,.,.,.,.,.,.,.,.
CCCNC(=O)N(C)C[C@@H]1Oc2ncc(-c3ccncc3)cc2C(=O)N([C@H](C)CO)C[C@@H]1C,.,-1.6,.,.,.,.,.,.,.,.,.
COc1ccccc1N1C(=O)CC(Sc2n[nH]c(-c3cccc(C)c3)n2)C1=O (stereo unspecified),0.5,11.4,-1.9,-12.6,2.9,6.3,.,.,.,.,.
Cc1cccc(NC(=O)NC(=O)c2ccccc2)n1,22.0,10.5,-1.7,-7.9,26.4,53.7*,9.5,12.1,24.2,14.7,1.9
O=[N+]([O-])c1ccc(N/N=C/c2cccc(O)c2)cc1,77.4*,-64.4,-2.8,82.3*,-2.6,52.6*,89.8*,88.9*,94.4*,36.7,86.5*
N#CC(CCc1ccccc1[N+](=O)[O-])(CCc1ccccc1[N+](=O)[O-])C(N)=O,.,7.4,.,.,.,.,.,.,.,.,.
O=C(Nc1ccc2ccccc2c1)C(=O)C1C(=O)Nc2ccccc21 (stereo unspecified),84.0*,.,-0.8,92.2*,0.2,77.5*,73.1*,73.8*,88.7*,76.7*,8.0
CCCCc1ccc(NC(=O)Nc2cccnc2)cc1,50.8*,12.3,5.6,73.8*,10.7,57.6*,63.1*,67.3*,84.5*,38.9,41.0
CCOc1ccc(/C=C2\SC(=S)N(NS(=O)(=O)c3ccccc3)C2=O)cc1OC,-4.3,27.1,0.2,-8.4,7.9,-0.8,.,.,.,.,.
Cc1nc2nc(NC(=O)c3ccco3)[nH]n2c(=O)c1C,9.3,6.4,-3.7,14.7,4.8,-3.1,.,.,.,.,.
c1ccc(-c2noc(-c3cccc4ccccc34)n2)nc1,89.1*,-356.2,11.1,96.1*,3.8,90.3*,92.6*,94.6*,100.8*,90.0*,94.2*
Cc1occc1C(=O)O/N=C(\N)c1ccc(Cl)cc1,30.8,-1.9,-6.9,52.7*,-5.3,61.3*,32.3,32.8,74.3*,69.0*,58.5*
O=C(c1cc2ccccc2o1)c1cccs1,50.5*,2.4,-1.8,11.3,3.4,71.7*,49.5,74.8*,93.2*,68.3*,57.7*
O=C(Nc1cccnc1)c1ccc(COc2ccccc2Br)o1,-10.0,-0.2,1.0,-18.7,-8.3,-7.5,.,.,.,.,.
CSc1nnc(NC(=O)c2cc(=O)c3cc(C)cc(C)c3o2)s1,5.2,27.0,-2.4,16.9,3.0,-10.2,.,.,.,.,.
CCCn1c(=O)c(C(=O)NCc2ccccc2OC)c(O)c2ccccc21,5.8,-22.0,0.3,88.1*,-2.8,9.1,8.9,5.1,2.9,0.0,4.5
CCCCS/C(N)=N/N=C/c1cc(C)ccc1O,-9.4,10.8,-5.4,-20.2,-2.0,-6.5,.,.,.,.,.
CCn1c(Cc2ccccc2)nnc1SC(C)C(=O)NC1CC1 (stereo unspecified),91.2*,-1.6,.,3.4,-9.4,2.8,-3.5,-4.3,-6.1,-2.4,-15.0
SMILES,SENP8 block-1,SENP8 block-2,HSP90 refold inh,SENP6 block,Platelet DG rel,SENP7 block,SENP8 conf,SENP6 confirm,SENP7 confirm,Casp3 select,SENP luc ctr
COc1ccc(C(C#N)c2ccc(=O)[nH]n2)cc1 (stereo unspecified),-0.5,3.6,1.4,-3.4,-6.2,-14.1,.,.,.,.,.
Nc1nc2c(s1)COc1ccccc1-2,-7.4,-13.8,-1.2,-4.4,1.6,-3.7,.,.,.,.,.
CCOC(=O)CCS(=O)(=O)c1ccc(-c2ccc(S(=O)(=O)CCC(=O)OCC)cc2)cc1,6.4,3.3,2.5,-20.0,6.7,58.2*,3.3,3.0,-1.7,-2.5,-0.7
COc1ccc(Br)cc1CN(C)C(=O)c1cnc(C)cn1,2.9,15.0,-0.8,2.0,-0.4,3.2,.,.,.,.,.
C=CCn1c(N)c(C(=O)NCC2CCCO2)c2nc3ccccc3nc21 (stereo unspecified),90.0*,-273.7,5.5,91.4*,0.6,22.7,9.5,21.2,15.3,4.9,5.4
Cc1nc2ccc(C(=O)OCc3ccccc3Br)cc2nc1C,47.4,9.9,2.8,67.3*,-4.9,56.2*,14.8,12.0,43.8,13.2,-3.6
Cc1ccc(S(=O)(=O)Nc2ccc(O)c(Sc3ncn[nH]3)c2)cc1,2.7,6.3,-2.7,1.7,9.5,1.0,.,.,.,.,.
CCOC(=O)c1cc(-c2ccccc2)sc1NC(=O)c1ccc(OC)cc1,-9.5,.,-1.1,-9.7,-0.6,0.7,.,.,.,.,.
CCOC(=O)c1sc(-c2ccc(OC)cc2)cc1N,47.3,-368.8,0.4,70.5*,2.6,51.9*,36.3,54.5*,83.3*,34.1,14.2
COc1ccc(Cc2nnc(NC(=O)C3CCN(C(=O)c4ccco4)CC3)s2)cc1,-0.8,7.6,0.9,-9.8,14.6,0.3,.,.,.,.,.
Oc1ccccc1C1=Nc2nc3ccccc3n2C(c2ccccc2)C1 (stereo unspecified),59.3*,-406.6,-1.3,78.5*,11.7,71.3*,23.4,22.7,36.6,48.6,33.6
Fc1ccc(/C=C/c2nnc(-c3cccs3)o2)cc1,20.2,-408.7,1.7,61.2*,12.0,66.6*,0.5,-0.1,15.2,27.4,12.1
